# Results as given in PubChem BioAssay (NCATS).
# Where “and” joins values, the source holds several entries; their conditions need not be identical. Identical values can stand only once. Records with an inconclusive call do not appear. A call without a number means that no potency is given here. Where a structure was tested more than once in an assay, its records may differ in their call. Calls of active or inactive are those of the source. Unless noted, the call rests on the fitted dose curve; in most records, active means well fitted curve in the direction sought with a large enough effect; inconclusive means small, poorly fitted or top-dose-only effect, or another doubt; inactive means no such curve, though single readings can be large; an effect the other way counts as inactive or inconclusive.
# Key:
# [1] = target: Cellular tumor antigen p53 (Homo sapiens) (UniProt P04637); assay: Primary qHTS for small molecule compounds that upregulate eGFP-tagged delta133p53alpha (in N-terminal) cells. (AID 2060322); conditions: NCI-H358 eGFP-delta133p53alpha fluorescence, 24 h; activation: stronger effect = higher value; further: series mostly up to about 56 µM; nearly all actives have a fitted effect of over 75% in size
# Method in brief: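 NCI-H358 cells pre-induced 24 h with 10 ng/ml doxycycline to express N-terminal eGFP-delta133p53alpha, then dosed 24 h at 37C without doxycycline; fixed, Hoechst-stained, GFP intensity by laser scanning cytometry, normalized to DMSO (0%) and 57.5 uM 5-azacytidine (100%).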
# [2] = target: Aldehyde dehydrogenase, mitochondrial (Homo sapiens) (UniProt P05091); assay: qHTS for Inhibitors of the Aldehyde Dehydrogenase Family (ALDH2) Validation screens (AID 2061302; active means well fitted inhibition curve with a large enough effect; title and protocol of this record describe different tests)
# [3] = target: Retinaldehyde dehydrogenase 3 (Homo sapiens) (UniProt P47895); assay: qHTS for Inhibitors of the Aldehyde Dehydrogenase Family (ALDH1A3) Validation screen (AID 2061312); further: nearly all actives have a fitted effect of over 45% in size
# [4] = target: Cellular tumor antigen p53 (Homo sapiens) (UniProt P04637); assay: Primary qHTS for small molecule compounds that upregulate eGFP-tagged delta133p53alpha (in C-terminal) cells. (AID 2060324)
# Method in brief: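 NCI-H358 cells pre-induced 24 h with 100 ng/ml doxycycline to express delta133p53alpha-eGFP, then dosed in doxycycline-free medium for 24 h at 37C. Fixed, Hoechst-stained; GFP intensity by laser scanning cytometry, normalized to DMSO wells.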
# [5] = target: Aldehyde dehydrogenase, mitochondrial (Homo sapiens) (UniProt P05091); assay: qHTS for Inhibitors of the Aldehyde Dehydrogenase Family (ALDH2) Confirmatory screens (AID 2061303; active means well fitted inhibition curve with a large enough effect; title and protocol of this record describe different tests; further: nearly all actives have a fitted effect of over 45% in size; further: potency means the concentration at half of the fitted maximal effect)
# [6] = qHTS for Inhibitors of the Aldehyde Dehydrogenase Family (ALDH1A2, ALDH1A3, ALDH2, ALDH3A1) (AID 2061307); further: nearly all actives have a fitted effect of over 50% in size; on potency: test system not described further here; potency means the concentration at half of the fitted maximal effect
# [7] = target: Retinaldehyde dehydrogenase 3 (Homo sapiens) (UniProt P47895); assay: qHTS for Inhibitors of the Aldehyde Dehydrogenase Family (ALDH1A3) Confirmatory screens (AID 2061311); further: nearly all actives have a fitted effect of over 60% in size; further: potency means the concentration at half of the fitted maximal effect
# [8] = target: Retinal dehydrogenase 2 (Homo sapiens) (UniProt O94788); assay: qHTS for Inhibitors of the Aldehyde Dehydrogenase Family (ALDH1A2) Confirmation screens (AID 2061314); further: nearly all actives have a fitted effect of over 65% in size; further: potency means the concentration at half of the fitted maximal effect
# [9] = target: Aldehyde dehydrogenase 1A1 (Homo sapiens) (UniProt P00352); assay: qHTS for Inhibitors of the Aldehyde Dehydrogenase Family (ALDH1A1) Confirmatory screens (AID 2061316); further: nearly all actives have a fitted effect of over 65% in size; further: potency means the concentration at half of the fitted maximal effect
# [10] = BET inhibitor-based combinations targeting novel dependencies in MECOM-rearranged (r) AML: HNT-34 cell line (AID 2202234); further: nearly all actives have a fitted effect of over 35% in size
# Method in brief: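 Cells at 500/well were exposed for 48 hr to MIPE v5.0 drugs as 11-point dose curves. Viability was read by CellTiter-Glo luminescence and normalized to DMSO and empty-well controls. Activity was expressed as AUC and per-cell-line Z-AUC.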
# [11] = BET inhibitor-based combinations targeting novel dependencies in MECOM-rearranged (r) AML: AML-191 cell line (AID 2202236; further: nearly all actives have a fitted effect of over 35% in size)
# Method in brief: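 AML cell lines seeded at 500 cells/well, treated with 11-point dose curves for 48 h. Viability by CellTiter-Glo luminescence, normalised to DMSO and empty wells; activity expressed as AUC and per-cell-line Z-transformed AUC.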
# Chain of Cellular tumor antigen p53 (Homo sapiens) (P04637 whole entry, looked up): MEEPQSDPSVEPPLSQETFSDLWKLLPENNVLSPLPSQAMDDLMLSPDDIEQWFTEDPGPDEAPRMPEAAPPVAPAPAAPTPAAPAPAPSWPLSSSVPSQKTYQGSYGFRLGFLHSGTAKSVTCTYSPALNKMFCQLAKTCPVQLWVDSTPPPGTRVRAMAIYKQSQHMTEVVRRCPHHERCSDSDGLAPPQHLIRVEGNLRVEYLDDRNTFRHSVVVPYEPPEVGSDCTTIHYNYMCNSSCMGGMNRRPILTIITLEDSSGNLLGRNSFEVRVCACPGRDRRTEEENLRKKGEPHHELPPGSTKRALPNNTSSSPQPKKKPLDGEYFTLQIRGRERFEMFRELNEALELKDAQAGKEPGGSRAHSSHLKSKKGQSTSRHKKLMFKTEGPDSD
smiles,measurement,setting,value
Nc1cc2c(ncn2CCOCP(=O)(O)O)c(=O)[nH]1,activation,[1],-41.7% (inactive)
same,Potency,[2],inactive
OC1CCCCC1N1CCC(c2ccccc2)CC1 (centres undefined),activation,[1],-21.4% (inactive)
same,Potency,[2],inactive
same,Potency,[3],inactive
NCCc1ccc(O)cc1,activation,[1],0.565% (inactive) and 11.2% (inactive)
same,Potency,[2],inactive
same,Potency,[3],inactive
CCCN(CCC)[C@H]1CCc2c(F)ccc(O)c2C1,activation,[1],15.8% (inactive)
same,Potency,[2],inactive
CN1C[C@H](CNC(=O)OCc2ccccc2)C[C@@H]2c3cccc4c3c(cn4C)C[C@H]21,activation,[1],-6.69% (inactive) and -23.9% (inactive)
same,Potency,[2],inactive
CN1CC[C@@]2(C)c3cc(OC(=O)Nc4ccccc4)ccc3N(C)[C@@H]12,activation,[1],26.7% (inactive)
same,Potency,[4],inactive
same,Potency,[5],inactive
same,Potency,[6],8.96 µM (active)
same,Potency,[7],inactive and 7.98 µM (active)
same,Potency,[8],inactive and 5.65 µM (active)
O=S1(=O)N(CCN2CC=C(c3c[nH]c4cc(F)ccc34)CC2)c2cccc3c2N1CCC3,activation,[1],24.1% (inactive)
same,Potency,[2],inactive
same,Potency,[3],inactive
O=[N+]([O-])c1ccc2nc(N3CCNCC3)ccc2c1,activation,[1],-42.9% (inactive)
same,Potency,[4],inactive
same,Potency,[5],398 nM (active) and 2.51 µM (active)
same,Potency,[6],14.1 µM (active) and 12.6 µM (active)
same,Potency,[7],10 µM (active)
same,Potency,[8],2.51 µM (active) and 6.31 µM (active)
same,Potency,[9],15.9 µM (active)
C[C@@H]1O[C@@H](O[C@H]2C[C@@H](O)[C@]3(CO)[C@@H]4C(CC[C@]3(O)C2)[C@@]2(O)CC[C@H]([C@@H]3COC(=O)C3)[C@@]2(C)C[C@H]4O)[C@H](O)[C@H](O)[C@H]1O (some centres undefined),activation,[1],-50% (inactive)
same,Potency,[2],inactive
same,Potency,[3],inactive
CCCN1CCO[C@@H]2c3cc(O)ccc3OC[C@H]21,activation,[1],-9.95% (inactive)
same,Potency,[4],inactive
same,Potency,[2],inactive
same,Potency,[10],inactive
same,Potency,[11],inactive
NC(CP(=O)(O)O)C(=O)O (centres undefined),activation,[1],-3.82% (inactive)
same,Potency,[2],inactive
same,Potency,[3],inactive
COc1ccc2c(c1O)-c1cccc3c1[C@@H](C2)N(C)CC3,activation,[1],-2.98% (inactive)
same,Potency,[2],inactive
CCCN(CCC)[C@@H]1CCc2ccc(O)cc2C1,activation,[1],-24.8% (inactive)
same,Potency,[2],inactive
same,Potency,[3],inactive
NC1CC1c1ccccc1 (centres undefined),activation,[1],-3.62% (inactive) and 6.08% (inactive)
same,Potency,[2],inactive
same,Potency,[3],inactive
Cc1[nH]c2ccc(O)cc2c1CCN,activation,[1],-25.5% (inactive)
same,Potency,[2],inactive
same,Potency,[3],inactive
CNCCc1c[nH]c2ccc(O)cc12,activation,[1],-26.4% (inactive)
same,Potency,[2],inactive
same,Potency,[3],inactive
O=C1CCCN1CC#CCN1CCCC1,activation,[1],-14.5% (inactive)
same,Potency,[2],inactive
same,Potency,[3],inactive
CC(C)Oc1cccnc1N(C)C1CCN(Cc2ccccc2)CC1,activation,[1],-4.1% (inactive)
same,Potency,[2],inactive
same,Potency,[3],inactive
CN(N=O)c1ccc(O)c(O)c1,activation,[1],-30.1% (inactive)
same,Potency,[4],inactive
same,Potency,[7],12.7 µM (active)
Cc1ncc(CNC(=O)N(CCCl)N=O)c(N)n1,activation,[1],6.21% (inactive) and -40.8% (inactive)
same,Potency,[4],inactive
same,Potency,[5],inactive
same,Potency,[6],inactive
same,Potency,[7],inactive
same,Potency,[9],inactive
CC1(C(=O)O)C2CCC(O2)C1(C)C(=O)O (centres undefined),activation,[1],-33.6% (inactive)
same,Potency,[2],inactive
same,Potency,[3],inactive
CCCN1CCc2cccc3c2[C@H]1Cc1ccc(O)c(O)c1-3,activation,[1],-13.3% (inactive)
same,Potency,[2],inactive
same,Potency,[7],22.5 µM (active)
c1ccc2sc(C3(N4CCCCC4)CCCCC3)cc2c1,activation,[1],14.7% (inactive)
same,Potency,[2],inactive
same,Potency,[3],inactive
CC(C)(C)c1o[nH]c(=O)c1CC(N)C(=O)O (centres undefined),activation,[1],-13.9% (inactive)
same,Potency,[2],inactive
same,Potency,[3],inactive
CC(C)(C)c1cc(C=C(C#N)C#N)cc(C(C)(C)C)c1O,activation,[1],6.66% (inactive)
same,Potency,[2],inactive
same,Potency,[3],inactive
CCOC(=O)c1ncn2c1[C@@H]1CCCN1C(=O)c1cc(OC)ccc1-2,activation,[1],2.15% (inactive)
same,Potency,[4],inactive
same,Potency,[5],inactive
same,Potency,[6],inactive
same,Potency,[7],inactive
same,Potency,[8],inactive
same,Potency,[9],inactive
CC(N)Cc1c[nH]c2ccc(OCc3cccs3)cc12 (centres undefined),activation,[1],-31.9% (inactive)
same,Potency,[2],inactive
same,Potency,[3],inactive
COc1ccccc1N1CCNCC1,activation,[1],-15.9% (inactive) and 0.526% (inactive)
same,Potency,[2],inactive
CN1CCc2cccc(Cl)c2CC1,activation,[1],-13.1% (inactive)
same,Potency,[2],inactive
same,Potency,[3],inactive
Clc1cc(I)cc(Cl)c1NC1=NCCN1,activation,[1],-24.7% (inactive)
same,Potency,[2],inactive
same,Potency,[3],inactive
Nc1ccc(CCN2CCN(c3cccc(C(F)(F)F)c3)CC2)cc1,activation,[1],-62.8% (inactive)
same,Potency,[2],inactive
same,Potency,[3],inactive
